# Experimental data: PubChem BioAssay AID449762 (Southern Research Specialized Biocontainment Screening …, 2010)
# Screen size: about 330,000 compounds; about 1,900 (0.58%) were called active. Another 4% or so got no clear call; they are omitted. Cut-off read from the data, not from the text of the source: inconclusive = inhibition above about 70% without an active follow-up result; inactive = below that. A selection follows. Results with a measured potency or affinity are listed apart.
# Test: M. tuberculosis growth inhibition, HTS (AID 449762);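 note: bacterial growth assessed after seven days of incubation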
# Conditions: M. tuberculosis H37Rv growth inhibition, 7H9 media; at 25 µM; stronger effect = higher value
row,SMILES,inhibition
1,Cc1cc(=O)oc2ccc(OCC(=O)N3CCc4ccccc43)cc12,-7.76% (inactive)
2,Cc1cc(=O)[nH]c(N=N/C(=N/Nc2ccccc2C)c2ccccc2)n1,68.7% (inactive)
3,COc1ccc(N/C(N)=N/c2nc(C)cc(=O)[nH]2)cc1,4.61% (inactive)
4,Oc1ccc(/C=N/Nc2ccc(Cl)nn2)c(O)c1O,-6.06% (inactive)
5,CCOc1ccccc1/C=N/Nc1ccc(Cl)nn1,13.2% (inactive)
6,C/C(=N\NC(=S)NCc1ccccc1)c1ccc(Cl)s1,-0.65% (inactive)
7,C/C(=N\NC(N)=O)c1ccc(Cl)s1,-8.77% (inactive)
8,Cc1cccc(N(C)S(=O)(=O)c2c(C)noc2C)c1,2.4% (inactive)
9,C/C(CC(=O)Nc1ccccn1)=N\NC(=O)c1ccccc1O,-3.57% (inactive)
10,O=C(Nc1ccc2oc(-c3ccc(Cl)c(Cl)c3)nc2c1)c1ncn[nH]1,50.6% (inactive)
11,O=C(Nc1ccc2oc(-c3cccc4ccccc34)nc2c1)c1ncn[nH]1,9.87% (inactive)
12,CC(=O)N(C(C)=O)c1c(C#N)c(C)n(-c2ccccc2)c1C(=O)c1ccccc1,-0.27% (inactive)
13,CCCC(=O)c1ccc(-c2ccccc2)cc1,1.42% (inactive)
14,Cc1ccc2nc(NC(=O)CN3C(=O)NC4(CCCCC4)C3=O)sc2c1,5.87% (inactive)
15,COc1ccccc1NS(=O)(=O)c1cc(C(=O)NCCC(C)C)ccc1F,16.6% (inactive)
16,CC(C)CCOCc1nc2sc3c(c2c(=O)[nH]1)CCC(C)C3 (centres undefined),-5.2% (inactive)
17,CCOC(=O)c1nc2sc3c(c2c(=O)[nH]1)CCCC3,2.32% (inactive)
18,COC(=O)C1CCN(c2nc3ccccc3nc2C(C#N)C(=O)OCC(C)C)CC1 (centres undefined),-4.17% (inactive)
19,COc1ccccc1NS(=O)(=O)c1cccc(NC(=O)C2CC2)c1,-4.5% (inactive)
20,COc1cc(OC)c(C#N)c(S(=O)(=O)Cc2ccccc2)c1,-8.56% (inactive)
21,O=[N+]([O-])c1ccc(OS(=O)(=O)Cc2ccccc2)cc1,4.45% (inactive)
22,O=C(CS(=O)(=O)c1cn(CC(=O)N2CCCC2)c2ccccc12)Nc1ccccc1F,2.67% (inactive)
23,Cc1c(C(c2ccc(F)cc2)c2c(C)n(C)n(-c3ccccc3)c2=O)c(=O)n(-c2ccccc2)n1C,5.49% (inactive)
24,COc1ccc(-c2csc(NC(CO)c3nc4ccccc4n3Cc3ccc(C)cc3)n2)cc1 (centres undefined),25.6% (inactive)

row,SMILES,inhibition
1,OCCOCCn1c(C(CO)Nc2nc(-c3ccc(F)cc3)cs2)nc2ccccc21 (centres undefined),6.37% (inactive)
2,Cc1ccc(NCc2nc(SCC(=O)Nc3ccccc3)n[nH]2)cc1,-2.62% (inactive)
3,COc1ccc(NC(=O)C(C)NS(=O)(=O)c2ccccc2)cc1Cl (centres undefined),-8.72% (inactive)
4,COc1ccc(NC(=O)C(C)NS(=O)(=O)c2ccc(NC(C)=O)cc2)cc1Cl (centres undefined),-1.73% (inactive)
5,COc1ccc(CCN=C(N)NS(=O)(=O)c2ccc(C)cc2)cc1OC,-1.62% (inactive)
6,Cc1ccccc1C1c2[nH]c3ccccc3c2CCN1C(=O)c1ccc(=O)n(C)n1 (centres undefined),53.9% (inactive)
7,CCc1ccc(C2c3[nH]c4ccccc4c3CCN2C(=O)c2cc[n+]([O-])cc2)cc1 (centres undefined),-3.85% (inactive)
8,O=C(Nc1ccc(OCc2ccccc2)cc1)c1ccccc1,-2.87% (inactive)
9,COc1cc(N/C=C(\C(C)=O)c2ccccc2)cc(OC)c1,4.79% (inactive)
10,COc1ccc(CCNCC(=O)Nc2ccc(OC(F)F)cc2)cc1,-4.99% (inactive)
11,CCCCC1CCC(C(=O)N(CCCC)c2c(N)n(CCCC)c(=O)[nH]c2=O)CC1 (centres undefined),-9.54% (inactive)
12,Clc1nc(CN2CCOCC2)nc2sc3c(c12)CCC3,6.4% (inactive)
13,CC1CCc2c(sc3nc(CN4CCOCC4)nc(N4CCc5ccccc5C4)c23)C1 (centres undefined),6.42% (inactive)
14,CCc1ccccc1Nc1nc(N)nc(CSCC(=O)c2cc(C)n(C)c2C)n1,-11.5% (inactive)
15,O=C(NCCCc1ccc(F)cc1)C1CCC(=O)N(CCCN2CCCC2=O)C1 (centres undefined),11.4% (inactive)
16,O=C1OCCC1Sc1nnc(-c2ccccc2)o1 (centres undefined),-4.39% (inactive)
17,O=C1CC(Sc2nnc(-c3ccccc3)o2)C(=O)N1c1ccccc1 (centres undefined),-3.28% (inactive)
18,COc1ccccc1OCC(=O)Nc1ccc(S(=O)(=O)N2CCOCC2)cc1,-3.94% (inactive)
19,CCCCn1c(=O)[nH]c(=O)c2c1nc(-c1ccsc1)n2Cc1ccccc1,7.19% (inactive)
20,CCC(=O)Nc1ccc(C2=Nn3c(nnc3C(C)C)SC2)cc1,9.12% (inactive)
21,CC(C)c1nnc2n1N=C(c1ccc(Cl)cc1)CS2,45.3% (inactive)
22,Cc1ccc(CN2CCSc3ccc(C(=O)NCC4CCCO4)cc32)cc1 (centres undefined),-1.08% (inactive)
23,Nc1cc([N+](=O)[O-])ccc1Nc1ccccc1,2.95% (inactive)
24,Nc1ccc(Nc2ccc([N+](=O)[O-])cc2[N+](=O)[O-])cc1,4.35% (inactive)

row,SMILES,inhibition
1,COc1ccc2sc(-c3ccc(S(C)(=O)=O)cc3)c(C(=O)NCCc3c[nH]c4ccccc34)c2c1,0.16% (inactive)
2,CN1C(=O)N(C)C(=O)C2(Cc3cc(N)ccc3N3CCN(c4ccccc4F)CC32)C1=O (centres undefined),-0.78% (inactive)
3,CN(C(=S)NC(=O)c1ccccc1)C1CCCCC1,60.5% (inactive)
4,Cc1ccc(C(=O)NC(=S)N(C)C2CCCCC2)cc1,62.7% (inactive)
5,O=C(NCc1ccc2c(c1)OCO2)C1CCC(CNS(=O)(=O)c2ccc(Cl)cc2)CC1 (centres undefined),-12% (inactive)
6,O=C(CN1C(=O)NC2(CCCC2)C1=O)N1CCN(S(=O)(=O)c2ccc(Cl)c(C(F)(F)F)c2)CC1,-1.26% (inactive)
7,Brc1ccc2[nH]cc(/C=N/N3CCCCC3)c2c1,-3.65% (inactive)
8,CC1CCCC(C)N1/N=C/c1cccc(Br)c1 (centres undefined),2.02% (inactive)
9,CCCCNS(=O)(=O)c1ccc(OC)c2ncccc12,-7.49% (inactive)
10,COc1cc(NC(=O)c2ccc3snnc3c2)cc(OC)c1,-2.63% (inactive)
11,C[C@H](NC(=O)c1cc2c(cn1)[nH]c1ccccc12)C(=O)O,61.1% (inactive)
12,COC(=O)[C@H](C)NC(=O)c1cc2c(cn1)[nH]c1ccccc12,25.1% (inactive)
13,Cc1cc(C)c2nc(-c3ccccn3)cc(C(=O)NCCc3ccc(S(N)(=O)=O)cc3)c2c1,2.93% (inactive)
14,O=C(CSC1=NC(=O)C(c2ccccc2)C(=O)N1)Nc1cccc(Cl)c1 (centres undefined),-1.6% (inactive)
15,NS(=O)(=O)c1ccc(NC(=O)CSC2=NC(=O)C(c3ccccc3)C(=O)N2)cc1 (centres undefined),-4.16% (inactive)
16,CC1CC(NC(=O)CC#N)CC(C)(C)C1 (centres undefined),-2.07% (inactive)
17,CCNC(=O)CC1C(=O)N(c2ccc(C)cc2)C(=O)N1CCc1sccc1C (centres undefined),-0.52% (inactive)
18,COc1ccc(OC)c(N(CC(=O)Nc2ccccc2)S(=O)(=O)c2ccccc2)c1,-0.48% (inactive)
19,CC(C)(O)c1ccc2c(c1)CCC1C(C)(C(=O)O)CCCC21C (centres undefined),-2.51% (inactive)
20,CC1(C(=O)O)CCCC2(C)c3cc(O)ccc3CCC12 (centres undefined),-4.51% (inactive)
21,Cc1cc(CN(C)C(=O)C2CCC(=O)N(CCc3ccccc3)C2)n[nH]1 (centres undefined),8.05% (inactive)
22,CC(=O)Nc1ccc(SC(C)C(=O)NC(N)=O)cc1 (centres undefined),-6.23% (inactive)
23,NC1=NC[C@H](Cc2ccc(O)cc2)N1CCc1cccc(F)c1,-2.28% (inactive)
24,NC1=NC[C@@H](Cc2ccc(O)cc2)N1CCc1cccc2ccccc12,7.62% (inactive)

row,SMILES,inhibition
1,Cc1cc(=O)oc2cc(OCC(=O)N3CCCC3)ccc12,-4.87% (inactive)
2,COc1ccccc1CCC(=O)NNC(=O)c1cccs1,-0.29% (inactive)
3,CCCCCCCCCCOC(=O)Cn1c(COc2ccccc2OC)[n+](C)c2ccccc21,54.7% (inactive)
4,CCCCCCCCCCOC(=O)Cn1c(COc2ccccc2)[n+](C)c2ccccc21,49.6% (inactive)
5,COc1ccc([C@H]2CC(=O)C=C(c3ccc(Br)c4ccccc34)C2)cc1,67.8% (inactive)
6,COc1ccc([C@H]2CC(=O)C=C(c3cc4ccccc4c4ccccc34)C2)cc1,-1.17% (inactive)
7,COc1ccc(-c2[nH]ncc2CN2CCCOc3c(cccc3OC)C2)c(OC)c1,9.33% (inactive)
8,O=C1CCCN1CCC(=O)N1CCCC(Nc2ccc(F)cc2)C1 (centres undefined),-9.8% (inactive)
9,OC(CN1CCN(c2ccccc2Cl)CC1)c1ccccc1 (centres undefined),2.61% (inactive)
10,CC(=O)Nc1ccc(NC(=O)C/C(C)=N/NC(N)=S)cc1,3.29% (inactive)
11,C/C(CC(=O)Nc1cc(Cl)ccc1C)=N\NC(N)=O,4.8% (inactive)
12,COc1ccc(C2(c3ccc(OC)cc3)NC(=O)N(CC(=O)Nc3ccc(C(=O)N(C)C)cc3)C2=O)cc1,-1.84% (inactive)
13,CCN=c1scc(-c2ccco2)n1/N=C/c1ccc(O)cc1,28.5% (inactive)
14,CC(C)N=c1scc(-c2ccco2)n1/N=C/c1ccc(O)c(O)c1,9.93% (inactive)
15,COc1ccc(S(=O)(=O)Nc2ccccc2N2CCOCC2)cc1OC,3.88% (inactive)
16,CC(Nc1cc(C)cc(C)c1)=[N+](C)CCNS(=O)(=O)c1ccc(Cl)cc1,-13.9% (inactive)
17,Cc1ccc(-c2nsc3c(N4CCC(C(N)=O)CC4)ncnc23)cc1,-5.48% (inactive)
18,O=c1c(C=NCc2ccccc2)c(NCc2ccccc2)nc2ccccn12,11.6% (inactive)
19,COC(=O)CSc1nc2ccccc2o1,20% (inactive)
20,COc1ccc(C(=O)N/C(N)=N/c2nc3ccccc3o2)cc1,43% (inactive)
21,O=C(O)c1ccc(NS(=O)(=O)c2ccc3c(c2)OCCCO3)cc1,5.48% (inactive)
22,COc1ccc(N(CC(=O)NC2CCCCCC2)S(=O)(=O)c2ccccc2)cc1Cl,11.1% (inactive)
